Each structure is given as a SMILES string. Results filed as inconclusive are left out. A call without a number means that no potency is given here. Calls of active or inactive are those of the source. The call rests on the fitted dose curve; in most records, active means well fitted inhibition curve with a large enough effect; inconclusive means small, poorly fitted or top-dose-only effect; inactive means flat fitted curve, though single readings scatter.
Potency means the concentration at half of the fitted maximal effect.

The target in the assay is Aldehyde dehydrogenase, mitochondrial (Homo sapiens) (UniProt P05091). Nature of the assay: qHTS for Inhibitors of the Aldehyde Dehydrogenase Family (ALDH2) Primary screen (AID 2061308). Further: nearly all actives have a fitted effect of over 55% in size. The note with it: ALDH2 enzyme inhibition qHTS, 1536-well; series mostly up to 56 µM. (In qHTS, concentration-response curves come from the screen itself.)
`C/C=C/C=C/c1cc2c(C=O)c(O)c(CC=C(C)C)cc2o1`: the Potency was 28.2 µM (active). Turning to `C=C1C(=O)OC2C1CCC(=C)C1CC(OC(C)=O)C(=C)C12` (configuration not stated), the Potency entry was “inactive”. As for `CC1=CC(=O)C(=C(C)C)CC2C(C)(O)CCC12O` (configuration not stated), the Potency entry was “inactive”.

Turning to `O=C(NCC(=O)N1CCCC1)Nc1ccc2ccccc2c1`, the Potency entry is “inactive”. Turning to `O=c1nc(-c2ccccn2)sc2ccccc12`, the Potency was 15.8 µM (active). As for `CC1=C2CC3C(CCC3(C)O)C(C)(O)CC2OC1=O` (configuration not stated), the Potency result is “inactive”. Regarding `CC1(C)O[C@@]2(C)CC[C@@H]1C[C@@H]2OC1OC(CO)C(O)C(O)C1O` (some centres not stated), the Potency entry is “inactive”. For `Cc1[nH]c(/C=C2\C(=O)Nc3cc(-c4ccccc4)ccc32)c(C)c1CCC(=O)O`, the Potency entry was “inactive”.

For the compound `O=C(OC1C=C(CO)C2C(OC3OC(CO)C(O)C(O)C3O)OC=CC12O)c1ccc(O)cc1` (configuration not stated), the Potency result was “inactive”.

For `COc1ccc(-c2ccn(CC[C@](C)(C(=O)NO)S(C)(=O)=O)c(=O)c2)c(F)c1`, the Potency entry is “inactive”. As to `O=C(/C=C/c1ccc(O)c(O)c1)O[C@H]1[C@H](OC2CCCCC2O)O[C@H](CO)[C@@H](O)[C@@H]1O` (some centres not stated), the Potency result was “inactive”. Consider `Cc1ccc(CN2CCNCC2)cc1NC(=O)CNc1ccc(F)c(F)c1`, for which the Potency entry was “inactive”. Turning to `Cn1cc(-c2ccncc2)c(-c2ccc(OCc3ccc4ccccc4n3)cc2)n1`, the Potency result is “inactive”. In the case of `CC(C)=C1CC2C(CCC2(C)O)C(C)(O)CC1=O` (configuration not stated), the Potency entry was “inactive”.

Regarding `COc1cc([C@H]2c3cc(O)c(OC)cc3C[C@@H](CO[C@@H]3O[C@H](CO)[C@@H](O)[C@H](O)[C@H]3O)[C@@H]2CO)ccc1O`, the Potency entry was “inactive”. Regarding `C=C1C(=O)OC2CC(C)=C(C(C)CCCO)C(O)C12` (configuration not stated), the Potency entry is “inactive”.

In the case of `OC[C@H]1O[C@@H](O[C@H]2[C@H](O)[C@@H](CO)O[C@@H](OCc3ccccc3)[C@@H]2O[C@@H]2OC[C@](O)(CO)[C@H]2O)[C@H](O)[C@@H](O)[C@@H]1O`, the Potency result is “inactive”.

The values are drawn from PubChem BioAssay (NCATS).
